From PubChem BioAssay (NCATS)
Inconclusive results are not listed. A call without a number means that no potency is given here. The source made the active and inactive calls. The call rests on the fitted dose curve; in most records, active means well fitted inhibition curve with a large enough effect; inconclusive means small, poorly fitted or top-dose-only effect; inactive means no such curve, though single readings can be large or run the other way.

These compounds were tested on Zika virus NS2B-NS3 protease (unlinked) (assay: Optimization of GU AMC qHTS for Zika virus inhibitors: Unlinked NS2B-NS3 protease assay (AID 1347151; further: nearly all actives have a fitted effect of over 80% in size)). Conditions: recombinant ZIKV NS2B-NS3 protease, fluorogenic AMC substrate; series mostly up to 52.5 µM.
How it was run: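 Percent inhibition is derived from the 15-min change in AMC fluorescence, normalized against no-inhibitor and no-enzyme controls, then fitted to a 4-parameter Hill curve. Aprotinin was the intraplate control.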

**Q.** For CC(C(=O)O)c1ccc(CC2CCCC2=O)cc1 (stereo unspecified), which Potency is on record?
**A.** Its Potency is “inactive”.

**Q.** How did the Potency turn out when CN=C(NC#N)NCCSCc1nc[nH]c1C was run?
**A.** The Potency was “inactive”.

**Q.** How did the Potency turn out when CC(=O)OCC1=C(C(=O)O)N2C(=O)[C@@H](NC(=O)Cc3cccs3)[C@H]2SC1 was run?
**A.** The Potency was “inactive”.

**Q.** For Nc1c2c(nc3ccccc13)CCCC2O (stereo unspecified), which Potency is on record?
**A.** Its Potency is “inactive”.

**Q.** For NC(=O)N1c2ccccc2C=Cc2ccccc21, which Potency is on record?
**A.** Its Potency is “inactive”.

**Q.** With CCCN1C[C@H](CSC)C[C@@H]2c3cccc4[nH]cc(c34)C[C@H]21 as the compound, how does the Potency read?
**A.** Its Potency is “inactive”.

**Q.** With Nc1ncn([C@@H]2O[C@H](CO)[C@@H](O)[C@H]2O)c(=O)n1 as the compound, how does the Potency read?
**A.** The Potency was “inactive”.

**Q.** For O=c1[nH]c(=O)n([C@H]2C[C@H](O)[C@@H](CO)O2)cc1Br, which Potency is on record?
**A.** The Potency was “inactive”.

**Q.** With C[C@]12CCC(=O)C=C1CC[C@@H]1[C@@H]2CC[C@@]2(C)[C@H]1CC[C@]2(O)C(=O)CO as the compound, how does the Potency read?
**A.** Its Potency is “inactive”.

**Q.** How did the Potency turn out when O=C(CCCN1CCC(O)(c2cccc(C(F)(F)F)c2)CC1)c1ccc(F)cc1 was run?
**A.** The Potency was “inactive”.

**Q.** Which Potency does the source give for CCN(CC)CCNC(=O)c1ccc(NC(C)=O)cc1 here?
**A.** The Potency was “inactive”.

**Q.** For Cc1nc2c([nH]1)c(=O)n(C)c(=O)n2Cc1ccco1, which Potency is on record?
**A.** Its Potency is “inactive”.

**Q.** With COc1cc(C(=O)OCCCN2CCCN(CCCOC(=O)c3cc(OC)c(OC)c(OC)c3)CC2)cc(OC)c1OC as the compound, how does the Potency read?
**A.** Its Potency is “inactive”.

**Q.** CO[C@@]1(NC(=O)CSCC#N)C(=O)N2C(C(=O)O)=C(CSc3nnnn3C)CS[C@@H]21 was tested. Which Potency did it give?
**A.** Its Potency is “inactive”.

**Q.** Which Potency does the source give for NC(=O)c1ncn([C@@H]2O[C@H](CO)[C@@H](O)[C@H]2O)c1O here?
**A.** The Potency was “inactive”.

**Q.** With CC1=NS(=O)(=O)c2cc(Cl)ccc2N1 as the compound, how does the Potency read?
**A.** The Potency was “inactive”.

**Q.** Which Potency does the source give for CC(N=C(NC#N)Nc1ccncc1)C(C)(C)C (stereo unspecified) here?
**A.** Its Potency is “inactive”.

**Q.** For CN(C)CC/C=C1\c2ccccc2COc2ccccc21, which Potency is on record?
**A.** The Potency was “inactive”.

**Q.** CCCCNC(=O)NS(=O)(=O)c1ccc(C)cc1 was tested. Which Potency did it give?
**A.** Its Potency is “inactive”.

**Q.** For NC(=O)c1cn(Cc2c(F)cccc2F)nn1, which Potency is on record?
**A.** Its Potency is “inactive”.

**Q.** How did the Potency turn out when c1ccc2c(c1)CCCC2C1=NCCN1 (stereo unspecified) was run?
**A.** The Potency was “inactive”.

**Q.** With CC(C)[N+](C)(CCOC(=O)C1c2ccccc2Oc2ccccc21)C(C)C as the compound, how does the Potency read?
**A.** The Potency was “inactive”.

**Q.** Which Potency does the source give for CCCN(CCC)C(=O)C(CCC(=O)O)NC(=O)c1ccccc1 (stereo unspecified) here?
**A.** The Potency was “inactive”.

**Q.** How did the Potency turn out when CN(C)C(=O)Oc1cccc([N+](C)(C)C)c1 was run?
**A.** The Potency was “inactive”.

**Q.** Which Potency does the source give for C=CCc1ccccc1OCC(O)CNC(C)C (stereo unspecified) here?
**A.** The Potency was “inactive”.

**Q.** For N[C@@H](COP(=O)(O)O)C(=O)O, which Potency is on record?
**A.** The Potency was “inactive”.

**Q.** For CCC(=O)c1ccc2c(c1)N(CCCN(C)C)c1ccccc1S2, which Potency is on record?
**A.** The Potency was “inactive”.

**Q.** With CNCCC(Oc1ccccc1OC)c1ccccc1 (stereo unspecified) as the compound, how does the Potency read?
**A.** Its Potency is “inactive”.

**Q.** For CN(C)[C@@H]1C(=O)C(C(N)=O)=C(O)[C@@]2(O)C(=O)C3=C(O)c4c(O)ccc(Cl)c4[C@@H](O)[C@H]3C[C@@H]12, which Potency is on record?
**A.** The Potency was “inactive”.

**Q.** How did the Potency turn out when CCCN(CCC)CCc1cccc2c1CC(=O)N2 was run?
**A.** The Potency was “inactive”.

**Q.** With CCCNC(C)C(=O)Nc1ccccc1C (stereo unspecified) as the compound, how does the Potency read?
**A.** The Potency was “inactive”.

**Q.** With CCn1ccnc1CC1COc2ccccc2O1 (stereo unspecified) as the compound, how does the Potency read?
**A.** Its Potency is “inactive”.

**Q.** Which Potency does the source give for Cc1nnc(SCC2=C(C(=O)O)N3C(=O)[C@@H](NC(=O)Cn4cnnn4)[C@H]3SC2)s1 here?
**A.** The Potency was “inactive”.

**Q.** Which Potency does the source give for CN(C)CC[C@@H](c1ccc(Br)cc1)c1ccccn1 here?
**A.** The Potency was “inactive”.

**Q.** How did the Potency turn out when CC[N+](C)(C)c1cccc(O)c1 was run?
**A.** Its Potency is “inactive”.

**Q.** Which Potency does the source give for COc1cc(Cc2cnc(N)nc2N)cc(OC)c1OC here?
**A.** Its Potency is “inactive”.
